DAX1 inh-1: blocks DAX1 repression of SF-1 activated StAR promoter. 370,000 compounds, 1.1% hits. AID 652010. HEK293T StAR-luciferase reporter, SF-1/DAX-1 repression relief. inhibition, % at 6.8 µM;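 active = inhibition above the mean over all tested compounds plus 3 SD, cut at about 3.6% in these data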;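 also: 0% = DAX-1 cells with DMSO and 100% = cells lacking DAX-1 with DMSO; higher inhibition means more luminescence from relief of DAX-1 repression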
AHR activator: human AHR activation; AHR-responsive luciferase reporter cells, luminescence; activation, % at 5 µM; 320,000 compounds, 2.5% hits; AID 2796; in the data active = activation above about 47%;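 also: 0% = vehicle wells and 100% = reference agonist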
ssDAF-12 act: activators of S. stercoralis DAF-12 nuclear receptor. HEK293 ssDAF-12/GRIP1 lit1-tk-luc reporter, luminescence; % of 3 µM dafachronic acid response. activation, % at 6.8 µM. 370,000 compounds, 1% hits. AID 652126;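 active = activation above the mean over all tested compounds plus 3 SD, cut at about 0.9% in these data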;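 also: 0% = DMSO-only wells and 100% = 3 µM delta7-dafachronic acid wells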
DAX1 inh-2: inhibitors of human orphan nuclear receptor DAX1 (NR0B1); P51843; HEK293 Gal4-DAX1 luciferase reporter, luminescence; inhibition, % at 6.75 µM; 340,000 compounds, 0.99% hits; AID 504766;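 active = inhibition above the mean over all tested compounds plus 3 SD, cut at about 4.2% in these data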;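 also: 0% = DAX1-transfected cells with DMSO and 100% = empty-vector control cells with DMSO; inhibition shows as a rise in luminescence from relieved DAX1 repression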
Target sequence (P51843 207-470 limits assumed): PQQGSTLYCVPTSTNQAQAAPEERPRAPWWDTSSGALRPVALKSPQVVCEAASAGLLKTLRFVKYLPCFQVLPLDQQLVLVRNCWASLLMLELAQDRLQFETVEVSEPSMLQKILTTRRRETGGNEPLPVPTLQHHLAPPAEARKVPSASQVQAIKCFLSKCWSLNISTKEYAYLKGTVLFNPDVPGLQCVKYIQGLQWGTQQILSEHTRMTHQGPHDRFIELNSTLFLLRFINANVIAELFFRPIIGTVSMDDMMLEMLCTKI
hcDAF-12 act: H. contortus DAF-12 activation, primary screen. HEK293 hcDAF-12 lit1-tk-luc reporter, luminescence; 0% DMSO, 100% Δ7-dafachronic acid. activation, % at 6.8 µM. 370,000 compounds, 1.4% hits;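 active = activation above the mean of all tested compounds plus 3 SD, cut at about 5.5% in these data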;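 also: 100% = response to 3 µM Δ7-dafachronic acid high control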
hgDAF-12 ag: agonists of H. glycines DAF-12 nuclear receptor; HEK293 GAL4-hgDAF12 UAS-luciferase reporter, agonist luminescence; normalized to butyrate control; activation, % at 6.8 µM; 370,000 compounds, 1.8% hits;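 active = activation above a cutoff set at the mean of all screened compounds plus 3 SD, cut at about 10% in these data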;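 also: 0% = DMSO wells and 100% = sodium butyrate wells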
DAX1 conf: NR0B1 (human) inhibition, confirmation. shares compounds with DAX1 inh-1. HEK293T StAR-promoter luciferase reporter, SF-1/DAX-1 repression. inhibition, % at 6.8 µM. 2,400 compounds, 87% hits. AID 652134;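 active = inhibition above the average of every tested compound plus 3 SD, cut at about 3.8% in these data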;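 also: 0% = DAX-1 cells with DMSO and 100% = no DAX-1 control cells with DMSO; active compounds raise luminescence by relieving repression of the StAR reporter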
SF1 AF2mut Luc: nonselective inhibitor or artifact in SF-1 mutant DAX1 counter-screen; shares compounds with DAX1 inh-1; 2,400 compounds, 78% hits; AID 652136; inhibition, % at 6.8 µM; HEK293 StAR-luciferase, SF-1 AF2 mutant, luminescence;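 active = inhibition above the mean of all tested compounds plus 3 SD, cut at about 3% in these data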;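 also: 0% = DAX-1 transfected cells with DMSO and 100% = cells without DAX-1 with DMSO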
LXR ag: activates human LXR-beta, counter-screen for hcDAF-12 agonists | AID 743027 | activation, % at 6.8 µM | 3,400 tested, under 10 active | HEK293 Gal4-LXR tk-luc reporter, luminescence, 24 h; normalized: DMSO 0%, positive control 100% | shares compounds with hcDAF-12 act;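 active = mean percent activation of the reporter above a cutoff set as the average over tested compounds plus their standard deviation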
Target sequence (P55055 whole entry, looked up, the tested form may be a part): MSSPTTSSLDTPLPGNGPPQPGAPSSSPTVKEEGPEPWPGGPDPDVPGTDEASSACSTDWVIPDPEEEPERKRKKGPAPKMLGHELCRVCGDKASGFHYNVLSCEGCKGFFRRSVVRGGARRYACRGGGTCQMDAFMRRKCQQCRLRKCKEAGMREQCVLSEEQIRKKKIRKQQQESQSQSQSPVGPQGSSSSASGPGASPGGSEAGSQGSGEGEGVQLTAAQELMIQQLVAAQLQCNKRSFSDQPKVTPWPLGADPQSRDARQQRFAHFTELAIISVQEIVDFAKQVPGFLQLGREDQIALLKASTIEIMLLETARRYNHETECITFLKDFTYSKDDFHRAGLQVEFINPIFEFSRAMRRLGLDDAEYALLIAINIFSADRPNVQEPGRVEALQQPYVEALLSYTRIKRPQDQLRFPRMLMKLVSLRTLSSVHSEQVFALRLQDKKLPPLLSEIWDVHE
hcDAF12 ag: confirmation of H. contortus DAF-12 agonists | activation, % at 6.8 µM | 3,400 compounds, 61% hits | shares compounds with hcDAF-12 act | HEK293 hcDAF-12 lit1-tk-luc reporter, luminescence; % of Δ7-dafachronic acid response | AID 743032;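 active = mean activation across triplicate tests above the threshold derived from the earlier primary screen, cut at about 5.5% in these data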;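 also: 0% = DMSO only wells and 100% = 3 µM Δ7-dafachronic acid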
hgDAF12 conf: confirmation of H. glycines DAF-12 agonists; activation, % at 6.8 µM; HEK293 GAL4-hgDAF12 luciferase reporter, agonist mode; percent of butyrate response; 3,300 compounds, 80% hits; AID 743050; shares compounds with hgDAF-12 ag;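 active = mean activation over triplicate wells above the hit cutoff derived from the earlier primary screen, cut at about 11% in these data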;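 also: 0% = DMSO low control and 100% = 2 mM sodium butyrate high control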
LXR ag 2: LXR-beta agonism as DAF-12 counter-screen. shares compounds with hgDAF-12 ag. HEK293 Gal4-LXR luciferase reporter, 24 h. activation, % at 6.8 µM. 3,300 tested, under 10 active. AID 743051;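 active = mean activation of the triplicate above a set limit carried over from the primary screen, none filed active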
* marks the source's active call; other numbers are inactive results; x = no result shown. An excerpt weighted towards active compounds, which were near 5.7% of everything screened.

SMILES	DAX1 inh-1	AHR activator	ssDAF-12 act	DAX1 inh-2	hcDAF-12 act	hgDAF-12 ag	DAX1 conf	SF1 AF2mut Luc	hgDAF12 conf	LXR ag 2	others
O=C(/C=C/c1ccc(Br)o1)NCc1ccccc1	-0.8	9.6	-0.4	0.1	1.9	2.8	x	x	x	x
O=C(NNCc1ccccc1)c1ccccc1	6.1*	x	0.6	3.1	2.8	16.1*	12.6*	5.8*	12.1*	0.6
CCn1cc(CN2CCC(n3nccc3NC(=O)c3ccccc3C)CC2)c(C)n1	-0.1	2.0	-0.8	-0.1	-2.0	-1.7	x	x	x	x
O=c1c2c(nc3cc(-c4ccccc4Cl)[nH]n13)CCS2	5.6*	24.2	1.5*	1.5	4.9	16.3*	3.9*	3.4*	11.8*	0.6
O=C(NNCc1ccccc1)c1ccccn1	7.8*	x	-0.3	1.8	2.9	18.6*	9.2*	4.7*	14.2*	0.6
c1ccc(CSc2ncnc3c2ncn3C2CCCCO2)cc1 (stereo not drawn)	5.1*	x	0.1	3.6	2.2	14.2*	6.3*	3.5*	12.0*	0.5
O=C(O)c1cc(-c2ccc(N3CCOCC3)cc2)nn1-c1ccccc1Cl	-0.1	1.7	-0.5	0.8	1.1	-1.5	x	x	x	x
COc1ccc(-n2nc3cc(C)c(NC(C)=O)cc3n2)cc1	4.5*	75.4*	0.9*	0.8	4.7	17.7*	8.4*	1.3	9.1	0.9
O=C(CCCc1ccccc1)N1CCc2ccccc21	6.2*	21.2	2.0*	1.9	7.8*	15.5*	17.4*	6.7*	17.8*	0.9	LXR ag=1.6;hcDAF12 ag=10.4*
Cc1cc(CNC(=O)c2cc(COc3ccc(F)c(F)c3)on2)nn1C	6.4*	14.9	0.0	2.3	5.7*	15.0*	7.4*	3.8*	14.2*	0.5
CCOC(=O)c1sc(NC(=O)Nc2ccccc2Cl)cc1C	7.8*	-11.7	1.1*	-0.4	14.5*	19.9*	13.6*	7.5*	24.4*	1.4	LXR ag=1.6;hcDAF12 ag=6.1*
CCn1c(Cc2ccccc2)nnc1SCC(=O)Nc1ccc2c(c1)OCO2	-0.7	12.3	-1.1	-1.0	-1.0	0.6	x	x	x	x
CC1CCc2c(sc3nc(CSc4ncn[nH]4)[nH]c(=O)c23)C1 (stereo not drawn)	0.3	-5.5	-2.5	-2.4	-5.7	-5.0	x	x	x	x
Cc1cc(-c2nc3cc(F)ccc3s2)ccc1N	7.0*	x	3.7*	-3.0	18.1*	19.9*	8.4*	4.5*	23.6*	1.1	LXR ag=2.0;hcDAF12 ag=16.9*
CC(=O)Oc1ccc(C(=O)NCCc2ccccc2)cc1	7.2*	3.7	0.6	0.6	3.7	15.5*	12.4*	5.3*	14.4*	0.6
O=C(NCCSc1ccccn1)c1ccc(Cl)cc1Cl	7.3*	12.0	-0.4	1.3	4.3	15.2*	10.6*	6.6*	18.3*	1.0
Cc1ccc(NC(=O)COc2ccccc2[N+](=O)[O-])nc1	4.7*	4.2	1.7*	-1.0	7.3*	18.0*	10.8*	5.9*	12.3*	0.8	LXR ag=1.6;hcDAF12 ag=9.3*
Cc1cc(C)cc(NC(=O)COC(=O)CCn2c(C)csc2=O)c1	-0.8	-0.4	-1.4	-0.1	0.3	2.1	x	x	x	x
COc1ccc(-c2cn3cc(C(F)(F)F)cc(Cl)c3n2)cc1	5.1*	52.0*	2.6*	3.4	11.8*	23.4*	8.7*	6.9*	21.0*	0.8	LXR ag=1.1;hcDAF12 ag=14.7*
CN(CC(=O)Nc1ccccc1C(F)(F)F)C(=O)C1CCN(S(=O)(=O)c2ccc3c(c2)OCCO3)CC1	-0.3	-1.6	-1.3	2.0	0.2	-0.2	x	x	x	x
Nc1c(N(Cc2ccccc2)C(=O)COc2ccc([N+](=O)[O-])cc2)c(=O)[nH]c(=O)n1Cc1ccccc1	0.1	x	0.2	-1.7	1.1	1.3	x	x	x	x
O=C(/C=C/c1ccc(O)c(O)c1)NC(=O)c1ccccc1O	4.6*	1.4	-0.3	-0.3	6.5*	14.9*	8.1*	4.0*	13.4*	0.5
CC[C@@]1(C(=O)OC)N[C@H](CN(C)S(=O)(=O)c2ccc(F)cc2)[C@@H]2C(=O)N(C)C(=O)[C@@H]21	-0.1	-0.1	-1.5	0.5	0.4	1.1	x	x	x	x
Cc1ccc2nc(-c3ccccc3)c(Cc3ccccn3)n2c1	5.1*	x	1.4*	x	7.4*	13.4*	7.4*	6.2*	16.4*	0.4	LXR ag=0.6;hcDAF12 ag=8.3*
Cc1c(N=NC2=C(O)CC(C)(C)CC2=O)c(=O)n(-c2ccccc2)n1C	-0.4	3.0	-1.1	-1.6	0.5	0.2	x	x	x	x
SMILES	DAX1 inh-1	AHR activator	ssDAF-12 act	DAX1 inh-2	hcDAF-12 act	hgDAF-12 ag	DAX1 conf	SF1 AF2mut Luc	hgDAF12 conf	LXR ag 2	others
CSc1ncccc1C(=O)OCC(=O)NCCCc1ccccc1	0.8	-0.3	-1.5	0.9	-0.5	-1.3	x	x	x	x
Cc1cc(C(=O)COC(=O)c2ccc(Cl)c(S(N)(=O)=O)c2)c(C)n1C1CC1	8.0*	-2.1	0.2	0.9	1.8	13.8*	8.3*	5.4*	15.1*	0.5
COc1ccc(/C=C2\SC(=O)N(CCCC(=O)Nc3ccc(C(=O)O)cc3)C2=O)cc1	-6.5	x	-3.8	-4.8	-9.2	-20.9	x	x	x	x
Cc1ccc(C(=O)CCC(=O)OCC(=O)NNC(=O)c2ccc([N+](=O)[O-])cc2)cc1	0.5	0.0	-0.8	0.0	3.0	2.1	x	x	x	x
Cc1ccc(Oc2ccc(NC(=O)c3ccco3)cc2)cc1	-0.8	1.1	-0.8	0.5	-0.6	3.0	x	x	x	x
O=C(Cn1ccccc1=O)NCc1ccc(F)cc1	0.1	-2.5	-0.7	0.1	-0.2	2.8	x	x	x	x
COc1cc(NC(=O)COc2ccc(Cl)cc2)ccc1NC(=O)C(C)C	x	4.4	x	0.2	x	x	x	x	x	x
Cc1csc(-c2nc3ccccc3n2C(C(=O)NC(C)(C)C)c2cc3ccccc3o2)c1 (stereo not drawn)	10.9*	x	1.9*	x	9.4*	15.9*	6.6*	6.0*	18.2*	0.6	LXR ag=1.0;hcDAF12 ag=10.7*
OC[C@H]1O[C@@H](c2nc3ccc(-c4nc(-c5cccs5)no4)cc3[nH]2)C[C@@H]1O	4.8*	x	0.9	x	6.1*	15.1*	10.5*	8.7*	15.9*	0.7
COc1ccc(-c2nnn(CC(=O)N(CCCN3CCOCC3)C(C(=O)NC3CCCC3)c3ccc(C)o3)n2)cc1 (stereo not drawn)	-0.1	-1.3	-1.7	2.0	-0.8	3.1	x	x	x	x
Nc1c(C(=O)N/N=C/c2cccnc2)oc2nc(-c3ccccc3)cc(-c3ccco3)c12	0.1	36.7	-0.2	x	3.0	2.7	x	x	x	x

Assay outcomes from PubChem.
